This note sets out measurements from PubChem BioAssay (Tox21).

A short description of test [1]: qHTS assay to identify small molecule HDAC inhibitors (AID 1259364).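 Note: wild-type HCT-116 cells with endogenous class I/II HDAC activity; top concentration of the series differs between compounds; nearly all actives have a fitted effect of over 45% in size.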 In a few lines: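 Read-out: luminescence of HDAC-Glo I/II reagent, 30 min RT, reflecting class I/II deacetylase activity in whole HCT-116 cells pre-exposed 2 h to DMSO-dissolved compounds.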
A short description of test [2]: qHTS assay to identify small molecule HDAC inhibitors - cell viability counter screen (AID 1259365). Note: series mostly up to about 92 µM; nearly all actives have a fitted effect of over 50% in size. An outline of the steps:
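Following a 2hr exposure of overnight-plated wild-type HCT-116 cells to DMSO-delivered compounds, CellTiter-Glo was added and luminescence recorded after 30min at room temperature.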
A general note: qHTS replaces the single test concentration by a dilution series.

Test [3] in a line: qHTS assay to identify small molecule agonists of the sonic hedgehog signaling (Shh) pathway - cell viability counter screen (AID 1259366). Note: nearly all actives have a fitted effect of over 50% in size. In a few lines:
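After a 4hr attachment at 37C, NIH/3T3 cells bearing an integrated Gli1-driven luciferase reporter were dosed with compounds. Treatment lasted 24hr, with the final hour including CellTiter-Fluor for a fluorescence viability measurement.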

A short description of test [4]: qHTS assay to identify small molecule antagonists of the sonic hedgehog signaling (Shh) pathway - cell viability counter screen (AID 1259367). Note: nearly all actives have a fitted effect of over 55% in size. In a few lines: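 NIH/3T3-derived Gli1-Luc reporter cells, 2,000/well, plated 4 hr before compound addition, then stimulated with conditioned medium for 24 hr at 37C. Viability measured in the same wells by CellTiter-Fluor fluorescence, reagent added at 23 hr for 1 hr.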

The nature of test [5]: qHTS assay to identify small molecule agonists of the sonic hedgehog signaling (Shh) pathway (AID 1259368; calls by dose curve;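 note: NIH/3T3-derived 3T3Gli1-Luc cells carrying a stable Gli1-driven firefly luciferase reporter; series mostly up to about 92 µM; nearly all actives have a fitted effect of over 15% in size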). In a few lines: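 A Gli1 transcriptional response element controlled firefly luciferase in 3T3Gli1-Luc cells. Compounds and a positive control were added 4 hr after plating, and cells were incubated a further 24 hr at 37 C before luminescence detection.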
Test [6] is described as follows: qHTS assay to identify small molecule antagonists of the sonic hedgehog signaling (Shh) pathway (AID 1259369; calls by dose curve; note: nearly all actives have a fitted effect of over 45% in size; note: potency is the fitted concentration of half-maximal effect). In a few lines:
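For antagonist detection, the reporter line received test compounds together with conditioned medium, incubated 24hr at 37 C, 5% CO2, then luminescence was recorded following 30min room-temperature luciferase reagent incubation.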

Test [7] in a line: qHTS assay to identify small molecule agonists of the androgen receptor (AR) signaling pathway in the presence of an antagonist - cell viability counter screen (AID 1259379).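 Note: MDA-kb2 human breast cancer cells carrying an MMTV luciferase reporter; series mostly up to about 92 µM; nearly all actives have a fitted effect of over 25% in size.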 An outline of the steps:
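Seed MDA-kb2 at 3,000 cells/well; incubate 5 hr, 37C, 0% CO2. Add nilutamide to 3.0uM final, then pin compounds at 15 concentrations. Incubate 16 hr. Add CellTiter-Fluor at 15 hr, read fluorescence after 1 hr.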

Test [8] is described as follows: qHTS assay to identify small molecule antagonists of the estrogen receptor beta (ER-beta) signaling pathway - cell viability counter screen (AID 1259382). Note: nearly all actives have a fitted effect of over 55% in size. Note: potency is the fitted concentration of half-maximal effect. In a few lines: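 In this multiplexed counter screen, cells were seeded at 2,000 per well in medium with 2% charcoal-stripped FBS and incubated 6 hr before compound and 1nM final E2 were added. Sixteen hours later, ATP-based luminescence reported viability.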

Test [9] can be described thus: qHTS assay to identify small molecule agonists or antagonists of the thyroid stimulating hormone receptor (TSHR) signaling pathway - wild type cell line counter screen (AID 1259384; calls by dose curve). In a few lines:
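Wild-type Hek293 cells, 800/well, 18 h at 37C, then compound with Ro20-1724 for 30 min RT. cAMP by HTRF (cAMP-d2/anti-cAMP cryptate), 1 h RT, fluorescence read. 15 concentrations, triplicates.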

In test [10] the target is Thyrotropin receptor (Homo sapiens) (UniProt P16473). Kind of test: qHTS assay to identify small molecule antagonists of the thyroid stimulating hormone receptor (TSHR) signaling pathway (AID 1259385; calls by dose curve; note: nearly all actives have a fitted effect of over 20% in size; note: potency is the fitted concentration of half-maximal effect). An outline of the steps:
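TSHR-HEK293 cells (800/well) plated 18 h, then compounds with Ro20-1724 and TSH at 1.5 ng/mL final, 30 min at room temperature. cAMP quantified by HTRF (cAMP-d2/anti-cAMP-cryptate, 1 h); 15 concentrations in triplicate.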

Test [11] is described as follows: qHTS assay to identify small molecule agonists of the estrogen receptor alpha (ER-alpha) signaling pathway in the presence of an antagonist - cell viability counter screen (AID 1259386).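 Note: series mostly up to about 92 µM; cells exposed to compounds for 22 h at 37 °C before the viability read; nearly all actives have a fitted effect of over 30% in size.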 In a few lines:
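Viability counter screen using VM7Luc4E2 (full-length ER-alpha, four ERE-luciferase). The cells were treated with compounds alongside ICI-182,780 10.0nM for 22hr, and live-cell protease fluorescence was quantified with CellTiter-Fluor.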

In test [12] the target is Progesterone receptor (Homo sapiens) (UniProt P06401). Description: qHTS assay to identify small molecule agonists of the progesterone receptor (PR) signaling pathway (AID 1346784; calls by dose curve; note: nearly all actives have a fitted effect of over 30% in size). In a few lines:
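Using charcoal-stripped serum (2%) to limit endogenous steroids, PR-UAS-bla HEK 293T cells received compounds for 16 hr at 37C after 6 hr plating; beta-lactamase FRET fluorescence was recorded following 2 hr substrate loading at room temperature.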

For test [13] the target is unchanged. Kind of test: qHTS assay to identify small molecule antagonists of the progesterone receptor (PR) signaling pathway (AID 1346795; active = well fitted inhibition curve with a large enough effect in the signal ratio in the repeat runs, not every such curve was filed as active; the % refers to the signal ratio; note: potency is the fitted concentration of half-maximal effect). An outline of the steps: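 Inhibition of R5020-induced (1 nM final) beta-lactamase reporter signal in PR-UAS-bla HEK293T cells was scored by FRET fluorescence after overnight (16 hr) compound treatment.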
Test [14] is described as follows: qHTS assay to identify small molecule antagonists of the progesterone receptor (PR) signaling pathway - cell viability counter screen (AID 1346798). Note: series mostly up to about 92 µM; nearly all actives have a fitted effect of over 50% in size. An outline of the steps: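 ATP content as viability readout: CellTiter-Glo luminescence, 30 min room temperature, in PR-UAS-bla HEK293T cells after 16 hr compound/R5020 treatment at 37C and 5% CO2.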
Test [15] deals with Estrogen receptor beta (Homo sapiens) (UniProt Q92731). Kind of test: qHTS assay to identify small molecule agonists of the estrogen receptor beta (ER-beta) signaling pathway (AID 1259377; active = well fitted activation curve with a large enough effect in the signal ratio in the repeat runs, not every such curve was filed as active; the % refers to the signal ratio; note: potency is the fitted concentration of half-maximal effect). In a few lines:
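In HEK293T cells bearing a UAS-beta-lactamase reporter under ER-beta control, DMSO-delivered compounds were incubated for 16 hr at 37C. Activity was detected as fluorescence 2 hours after LiveBLAzer B/G FRET substrate addition.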

Test [16] is described as follows: qHTS assay to identify small molecule agonists of the estrogen receptor beta (ER-beta) signaling pathway - cell viability counter screen (AID 1259380). Note: nearly all actives have a fitted effect of over 30% in size. Note: potency is the fitted concentration of half-maximal effect. In a few lines: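 CellTiter-Glo read, 30 min RT, same wells as bla assay; cells ER-beta-UAS-bla HEK293T; 16 hr compound, 37C; medium 2% charcoal-stripped FBS.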
For test [17], the target named is Estrogen receptor beta (Homo sapiens) (UniProt Q92731). Description: qHTS assay to identify small molecule antagonists of the estrogen receptor beta (ER-beta) signaling pathway (AID 1259378; active = well fitted inhibition curve with a large enough effect in the signal ratio in the repeat runs, not every such curve was filed as active; the % refers to the signal ratio). An outline of the steps: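 ER-beta-UAS-bla HEK293T cells in 2% charcoal-stripped FBS medium treated with compound plus 1nM final 17-beta-estradiol for 16 hr at 37C. Beta-lactamase reporter read by FRET substrate fluorescence after 2 hours at room temperature.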
Estrogen receptor beta (Homo sapiens), sequence (Q92731 whole entry, looked up): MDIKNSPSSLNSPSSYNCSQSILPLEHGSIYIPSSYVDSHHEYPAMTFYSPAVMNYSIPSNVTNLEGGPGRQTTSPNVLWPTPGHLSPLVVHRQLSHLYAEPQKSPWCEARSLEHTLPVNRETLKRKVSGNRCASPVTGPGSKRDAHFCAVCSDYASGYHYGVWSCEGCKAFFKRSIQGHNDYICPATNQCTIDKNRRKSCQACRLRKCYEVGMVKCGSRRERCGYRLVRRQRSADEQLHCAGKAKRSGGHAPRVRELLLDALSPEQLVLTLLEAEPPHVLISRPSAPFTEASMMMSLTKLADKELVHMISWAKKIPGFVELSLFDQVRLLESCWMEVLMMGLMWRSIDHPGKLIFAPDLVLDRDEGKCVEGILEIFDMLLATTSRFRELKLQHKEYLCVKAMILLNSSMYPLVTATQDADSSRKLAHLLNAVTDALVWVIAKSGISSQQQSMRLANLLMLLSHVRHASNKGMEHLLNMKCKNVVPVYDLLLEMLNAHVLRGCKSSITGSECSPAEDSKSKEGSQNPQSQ

For test [18], the target named is Androgen receptor (Homo sapiens) (UniProt P10275). Kind of test: qHTS assay to identify small molecule agonists of the androgen receptor (AR) signaling pathway in the presence of an antagonist (AID 1259381; calls by dose curve; note: nearly all actives have a fitted effect of over 15% in size). An outline of the steps: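 Test compounds at 15 concentrations were incubated for 16hr with MDA-kb2 reporter cells in presence of 3.0uM nilutamide (final). Signal: ONE-Glo luciferase luminescence.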
Androgen receptor (Homo sapiens), sequence (P10275 whole entry, looked up): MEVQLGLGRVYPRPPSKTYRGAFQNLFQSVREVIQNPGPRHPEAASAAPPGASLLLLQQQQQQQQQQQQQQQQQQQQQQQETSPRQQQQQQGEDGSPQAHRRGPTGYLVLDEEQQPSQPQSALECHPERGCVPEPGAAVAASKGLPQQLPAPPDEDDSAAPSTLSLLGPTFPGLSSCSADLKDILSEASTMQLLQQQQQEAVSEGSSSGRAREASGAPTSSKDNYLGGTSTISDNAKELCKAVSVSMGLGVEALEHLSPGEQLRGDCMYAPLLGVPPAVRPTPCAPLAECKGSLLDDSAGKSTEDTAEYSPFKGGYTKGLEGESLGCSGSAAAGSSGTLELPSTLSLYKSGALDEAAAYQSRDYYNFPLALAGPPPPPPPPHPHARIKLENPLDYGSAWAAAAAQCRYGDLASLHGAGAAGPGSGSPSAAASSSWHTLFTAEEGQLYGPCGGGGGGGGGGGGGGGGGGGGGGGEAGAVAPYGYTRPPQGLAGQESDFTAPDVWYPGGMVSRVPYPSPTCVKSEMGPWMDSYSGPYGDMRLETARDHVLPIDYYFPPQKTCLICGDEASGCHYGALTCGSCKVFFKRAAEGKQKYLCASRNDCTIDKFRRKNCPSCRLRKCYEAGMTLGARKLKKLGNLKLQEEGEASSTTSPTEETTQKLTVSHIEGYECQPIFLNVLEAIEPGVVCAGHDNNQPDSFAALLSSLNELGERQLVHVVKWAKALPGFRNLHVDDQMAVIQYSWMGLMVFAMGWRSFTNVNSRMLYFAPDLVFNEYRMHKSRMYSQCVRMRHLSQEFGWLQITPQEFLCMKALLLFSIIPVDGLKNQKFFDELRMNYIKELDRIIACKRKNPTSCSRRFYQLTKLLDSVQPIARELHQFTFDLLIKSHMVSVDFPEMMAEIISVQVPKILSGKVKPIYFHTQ

Test [19] concerns the target Estrogen receptor (Homo sapiens) (UniProt P03372). Kind of test: qHTS assay to identify small molecule agonists of the estrogen receptor alpha (ER-alpha) signaling pathway in the presence of an antagonist (AID 1259383; calls by dose curve; note: top concentration of the series differs between compounds; nearly all actives have a fitted effect of over 15% in size). An outline of the steps:
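Stably transfected VM7Luc4E2 reporter cells, kept 5 days in charcoal-stripped serum, received ICI-182,780 at 10.0nM final before compound addition. Following 22hr incubation at 37C and 5% CO2, luciferase signal was read by luminescence.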

Several values for one entry are separate records, joined by “and”; a condition that tells them apart may be missing. Equal entries are not always repeated. Inconclusive results are not listed. More than one record can exist for a structure, and the calls need not agree. Activity calls are given as the source filed them. Unless noted, calls come from the whole dose curve; as a rule, active = well fitted curve in the direction sought with a large enough effect in the repeat runs; inconclusive = weak or mixed curves; inactive = no such curve, though single readings can be large; an effect the other way counts as inactive or inconclusive.

Progesterone receptor (Homo sapiens), sequence (P06401 whole entry, looked up): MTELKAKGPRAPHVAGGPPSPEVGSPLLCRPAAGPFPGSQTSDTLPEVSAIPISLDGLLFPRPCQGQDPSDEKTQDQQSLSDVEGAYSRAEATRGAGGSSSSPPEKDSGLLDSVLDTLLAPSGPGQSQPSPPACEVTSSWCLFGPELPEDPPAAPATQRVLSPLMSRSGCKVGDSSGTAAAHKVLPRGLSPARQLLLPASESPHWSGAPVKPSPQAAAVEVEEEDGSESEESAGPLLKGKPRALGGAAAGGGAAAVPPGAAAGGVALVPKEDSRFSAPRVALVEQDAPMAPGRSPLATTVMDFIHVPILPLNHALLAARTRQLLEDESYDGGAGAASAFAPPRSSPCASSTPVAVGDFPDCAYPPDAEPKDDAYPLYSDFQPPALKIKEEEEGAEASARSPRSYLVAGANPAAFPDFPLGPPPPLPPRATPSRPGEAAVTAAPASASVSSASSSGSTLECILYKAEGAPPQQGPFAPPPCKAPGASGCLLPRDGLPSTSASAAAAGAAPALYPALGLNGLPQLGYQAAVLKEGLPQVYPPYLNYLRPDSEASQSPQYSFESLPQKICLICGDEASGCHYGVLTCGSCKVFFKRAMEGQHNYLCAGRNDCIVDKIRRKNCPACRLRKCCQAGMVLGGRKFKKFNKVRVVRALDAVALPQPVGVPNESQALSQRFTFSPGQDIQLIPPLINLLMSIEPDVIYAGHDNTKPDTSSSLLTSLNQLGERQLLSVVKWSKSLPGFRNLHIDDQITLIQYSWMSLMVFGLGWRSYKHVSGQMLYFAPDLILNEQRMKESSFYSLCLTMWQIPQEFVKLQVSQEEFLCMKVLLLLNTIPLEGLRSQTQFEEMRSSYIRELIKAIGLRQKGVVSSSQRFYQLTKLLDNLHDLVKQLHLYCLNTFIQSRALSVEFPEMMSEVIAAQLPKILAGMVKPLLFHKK
Thyrotropin receptor (Homo sapiens), sequence (P16473 whole entry, looked up): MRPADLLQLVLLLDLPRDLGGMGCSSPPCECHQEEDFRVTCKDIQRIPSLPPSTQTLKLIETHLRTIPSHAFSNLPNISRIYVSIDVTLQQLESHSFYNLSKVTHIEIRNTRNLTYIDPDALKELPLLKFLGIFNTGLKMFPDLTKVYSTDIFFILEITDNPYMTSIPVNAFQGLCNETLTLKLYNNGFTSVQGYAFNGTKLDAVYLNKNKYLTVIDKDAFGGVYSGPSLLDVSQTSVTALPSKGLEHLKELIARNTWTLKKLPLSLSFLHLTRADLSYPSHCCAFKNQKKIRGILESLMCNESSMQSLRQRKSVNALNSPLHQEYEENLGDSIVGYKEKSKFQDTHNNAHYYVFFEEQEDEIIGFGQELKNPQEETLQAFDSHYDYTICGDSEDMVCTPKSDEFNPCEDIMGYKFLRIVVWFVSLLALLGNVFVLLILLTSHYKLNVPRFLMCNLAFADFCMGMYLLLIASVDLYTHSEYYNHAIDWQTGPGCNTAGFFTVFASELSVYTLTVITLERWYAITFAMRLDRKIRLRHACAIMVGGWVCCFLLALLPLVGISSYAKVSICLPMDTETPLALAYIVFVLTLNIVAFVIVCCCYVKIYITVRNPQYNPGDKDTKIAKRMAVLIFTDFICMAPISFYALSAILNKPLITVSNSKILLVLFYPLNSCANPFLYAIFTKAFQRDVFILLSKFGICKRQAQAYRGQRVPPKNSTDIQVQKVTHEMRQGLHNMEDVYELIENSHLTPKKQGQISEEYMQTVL
Estrogen receptor (Homo sapiens), sequence (P03372 whole entry, looked up): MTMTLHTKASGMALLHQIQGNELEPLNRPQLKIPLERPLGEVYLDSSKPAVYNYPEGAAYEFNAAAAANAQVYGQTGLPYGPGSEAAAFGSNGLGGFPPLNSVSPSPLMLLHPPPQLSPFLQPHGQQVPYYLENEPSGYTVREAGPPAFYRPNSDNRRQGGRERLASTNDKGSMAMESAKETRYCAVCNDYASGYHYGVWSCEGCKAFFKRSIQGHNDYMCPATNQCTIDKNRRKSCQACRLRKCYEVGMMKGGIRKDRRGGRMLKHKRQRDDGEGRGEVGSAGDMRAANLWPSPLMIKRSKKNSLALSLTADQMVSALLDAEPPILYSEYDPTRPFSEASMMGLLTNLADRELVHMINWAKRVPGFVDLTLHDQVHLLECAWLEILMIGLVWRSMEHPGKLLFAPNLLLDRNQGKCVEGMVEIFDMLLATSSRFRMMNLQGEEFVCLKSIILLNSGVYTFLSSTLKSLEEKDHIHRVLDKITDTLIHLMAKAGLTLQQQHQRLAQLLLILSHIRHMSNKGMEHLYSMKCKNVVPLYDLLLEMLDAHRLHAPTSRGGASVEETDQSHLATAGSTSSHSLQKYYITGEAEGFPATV

With `Nc1ccc(Cc2ccc(N)cc2)cc1`, the Potency result in test [1], in test [3], in test [4], in test [6], in test [8] and in test [10] was “inactive” each time. Moreover, the Potency entry in [13] and in test [14] was “inactive” throughout. Moreover, the result in test [2], in [5], in [7], in [9], in test [11] and in test [12] was inactive.

As for `CN(C)N=O`, the Potency entry in [1], in test [3], in test [4], in test [6], in [15] and in test [16] was “inactive” in each case. The Potency entry in [8], in test [13] and in [14] was “inactive” throughout. In addition, the molecule was called inactive in test [2], in [5], in test [7], in test [11] and in test [12].

With `CC(C)(C)OOC(=O)c1ccccc1`, the Potency result in [1], in test [3], in test [4], in [6], in test [16] and in test [8] was “inactive” throughout. Moreover, the Potency result in [13] and in [14] was “inactive” throughout. Also, the result in test [2], in test [5], in [7], in test [11] and in [12] was inactive. Further, the Potency in test [15] is 61.2 µM (active) and inactive.

`OCCN(CCO)CCO`: the Potency entry in [1], in [3], in test [4], in [6], in [16] and in [8] was “inactive” each time. For the same molecule, the Potency result in [10], in test [13] and in test [14] was “inactive” throughout. The molecule was classed as inactive in test [2], in [5], in [7], in test [11] and in test [12].

As for `OC(O)C(Cl)(Cl)Cl`, the Potency result in test [1], in test [3], in test [4], in [6], in test [15] and in test [16] was “inactive” in each case. Also, the Potency result in test [8], in test [10], in [13] and in test [14] was “inactive” in each case. The molecule was called inactive in test [2], in test [5], in [7], in test [11] and in [12].

With `COCCl`, the Potency entry in test [1], in test [3], in test [4], in [15], in [16] and in test [8] was “inactive” each time. Also, the Potency entry in [10], in test [13] and in test [14] was “inactive” each time. The outcome in test [2], in test [5], in test [17], in test [7], in test [18] and in [9] was inactive. Moreover, the outcome in [11] and in [12] was inactive. Besides, the Potency in test [6] was 16 µM (active) and inactive.

`CCC[N+](=O)[O-]`: the Potency result in [1], in test [3], in [4], in [6], in [15] and in test [10] was “inactive” each time. Also, the result in test [2], in test [5], in test [7], in test [9] and in test [11] was inactive. Also, the Potency was 8.48 µM (active) and inactive in test [16]; 23.9 µM (active) and inactive in [8]; 8.48 µM (active) and inactive in [13].

On to `C[C@]12CC[C@H]3[C@@H](CC[C@@]45O[C@@H]4C(O)=C(C#N)C[C@]35C)[C@@H]1CC[C@@H]2O`, for which the Potency result in test [1], in test [3], in [4], in test [16], in test [8] and in [10] was “inactive” throughout. The Potency entry in [14] was “inactive”. The result in test [2], in [5], in [7], in [9], in test [11] and in test [12] was inactive. The Potency in test [6] is 27.3 µM (active) and 13.3 µM (active).

Consider `O=c1[nH]c(=O)[nH]c(=O)[nH]1`, for which the Potency entry in test [1], in test [3], in [4], in test [6], in test [15] and in [16] was “inactive” each time. For the same molecule, the Potency entry in test [8], in test [10], in test [13] and in test [14] was “inactive” throughout. For the same molecule, the molecule was classed as inactive in [2], in [5], in test [7], in test [18], in [11] and in [12].

For the molecule `NCC(O)c1ccc(O)cc1` (stereo not given), the Potency result in [1], in test [3], in [4], in test [6], in test [15] and in test [16] was “inactive” each time. In addition, the Potency result in [8], in [10], in [13] and in [14] was “inactive” in each case. Also, the outcome in [2], in test [5], in test [17], in test [7], in [9] and in [11] was inactive. Besides, the molecule was classed as inactive in test [12].

On to `O=S(=O)(c1ccc(Cl)cc1)c1cc(Cl)c(Cl)cc1Cl`, for which the Potency entry in test [1], in test [3], in test [4], in [15], in [16] and in test [8] was “inactive” in each case. Further, the Potency entry in [19] and in [14] was “inactive” in each case. Moreover, the molecule was called inactive in test [2], in [5], in [7], in [11] and in test [12]. Further, the figures for the Potency in test [10] and in test [13] were 61.1 µM (active) and 13.7 µM (active), respectively.
